The record followed here is PubChem BioAssay (Tox21).

The target in experiment [1] is Androgen receptor (Homo sapiens) (UniProt P10275). Briefly: qHTS assay to identify small molecule antagonists of the androgen receptor (AR) signaling pathway using the MDA cell line in the presence of 0.5 nM R1881 (AID 1259243). Also: potency is read from the fitted curve at half-maximal effect; nearly all actives have a fitted effect of over 50% in size. The conditions noted are these: MDA-kb2 MMTV-luciferase, R1881 0.5 nM, 16 h; series mostly up to 42.5 µM. Put shortly:
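Cells: MDA-kb2 (MMTV-luc). Stimulus: 0.5 nM R1881. Time: 16 hr, 37C, no CO2. Detection: ONE-Glo luminescence after 30 min at RT.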

Experiment [2] in a line: qHTS assay to identify small molecule HDAC inhibitors (AID 1259364). Also: potency is read from the fitted curve at half-maximal effect.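 Also: wild-type HCT-116 cells with endogenous class I/II HDAC activity; nearly all actives have a fitted effect of over 45% in size.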 The note with it: HCT-116 HDAC-Glo I/II luminescence, 2 h; series mostly up to 92.4 µM. In outline:
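After a 2 hr compound incubation (37C, 5% CO2), HCT-116 cells seeded at 1,500/well the day before received HDAC-Glo reagent; signal read as luminescence after 30 min at room temperature.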
For orientation: qHTS replaces the single test concentration by a dilution series.

A short description of experiment [3]: qHTS assay to identify small molecule HDAC inhibitors - cell viability counter screen (AID 1259365). Also: nearly all actives have a fitted effect of over 50% in size. Also: potency is read from the fitted curve at half-maximal effect. The note with it: HCT-116 viability, CellTiter-Glo ATP luminescence, 2 h; series mostly up to 92.4 µM. In outline:
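After overnight seeding at 1,500 cells per well, wild-type HCT-116 cultures took up compounds in DMSO for 2hr at 37 C. Viable cell content came from luminescence with CellTiter-Glo.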

The nature of experiment [4]: qHTS assay to identify small molecule agonists of the sonic hedgehog signaling (Shh) pathway (AID 1259368; calls by dose curve;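 also: NIH/3T3-derived 3T3Gli1-Luc cells carrying a stable Gli1-driven firefly luciferase reporter; nearly all actives have a fitted effect of over 15% in size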). The conditions noted are these: NIH/3T3 Gli1-Luc reporter, luciferase, 24 h, stronger effect = higher value; series mostly up to 92.4 µM. In outline: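 Stable NIH/3T3 Gli1-Luc reporter clone; 24 hr cpd exposure after a 4 hr settling period; luminescence endpoint.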
Experiment [5] can be described thus: qHTS assay to identify small molecule antagonists of the estrogen receptor alpha (ER-alpha) signaling pathway using the BG1 cell line in the presence of 0.1 nM 17-beta-estradiol - cell viability counter screen (AID 1259241). Also: nearly all actives have a fitted effect of over 40% in size. The conditions noted are these: VM7Luc4E2 (BG1) viability, CellTiter-Fluor protease, 22 h, 0.1 nM estradiol agonist added; series mostly up to 92.4 µM. Put shortly:
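Estradiol-stimulated (0.1 nM) VM7Luc4E2 cells exposed to compounds 22 hr; viability measured by fluorescence of cleaved CellTiter-Fluor substrate after 30 min.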

Experiment [6] in a line: qHTS assay to identify small molecule agonists of the sonic hedgehog signaling (Shh) pathway - cell viability counter screen (AID 1259366). Also: nearly all actives have a fitted effect of over 50% in size. Also: potency is read from the fitted curve at half-maximal effect. The conditions noted are these: NIH/3T3 Gli1-Luc viability, CellTiter-Fluor, 24 h; series mostly up to 92.4 µM. In outline:
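Same-well cytotoxicity read. Gli1-Luc reporter 3T3 cells; compounds 24hr, 37C/5% CO2; CellTiter-Fluor fluorescence.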

The nature of experiment [7]: qHTS assay to identify small molecule antagonists of the sonic hedgehog signaling (Shh) pathway - cell viability counter screen (AID 1259367). Also: nearly all actives have a fitted effect of over 55% in size. Also: potency is read from the fitted curve at half-maximal effect. The conditions noted are these: NIH/3T3 Gli1-Luc viability, CellTiter-Fluor, 24 h; series mostly up to 92.4 µM. In outline:
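Conditioned medium drove Shh signaling in 3T3 Gli1-Luc cells exposed to compounds at 37C and 5% CO2. Viability was determined from CellTiter-Fluor fluorescence, with reagent incubated 1 hr after 23 hr of treatment.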

In experiment [8] the target is Estrogen receptor (Homo sapiens) (UniProt P03372). Briefly: qHTS assay to identify small molecule antagonists of the estrogen receptor alpha (ER-alpha) signaling pathway using the BG1 cell line in the presence of 0.1 nM 17-beta-estradiol (AID 1259244). Also: nearly all actives have a fitted effect of over 50% in size. Also: potency is read from the fitted curve at half-maximal effect. The conditions noted are these: VM7Luc4E2 (BG1) ERE-luciferase, antagonist mode, 0.1 nM E2, 22 h; series mostly up to 42.5 µM. Put shortly:
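Seeding of stripped-serum-adapted VM7Luc4E2 cells, 24 h attachment, compound transfer, then 0.1 nM final 17beta-estradiol; after 22 h incubation, ONE-Glo reagent and luminescence reading.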

Experiment [9] in a line: qHTS assay to identify small molecule antagonists of the androgen receptor (AR) signaling pathway using the MDA cell line in the presence of 0.5 nM R1881 - cell viability counter screen (AID 1259242). Also: nearly all actives have a fitted effect of over 45% in size. Also: potency is read from the fitted curve at half-maximal effect. The note with it: MDA-kb2 viability, CellTiter-Fluor protease fluorescence, 16 h; series mostly up to 92.4 µM. Put shortly: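 Human breast carcinoma MDA-kb2 cells, cultured without CO2, receive compounds alongside 0.5 nM (final) R1881 agonist. After 16 hr at 37C, viability is taken as live-cell protease signal.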

A short description of experiment [10]: qHTS assay to identify small molecule phospholipidosis (PLD) inducers (AID 1259344; active = well fitted curve in the direction sought with a large enough effect; an effect the other way counts as inactive or inconclusive; also: potency is read from the fitted curve at half-maximal effect). The conditions noted are these: HepG2 phospholipidosis, LipidTOX Red imaging, 24 h; series mostly up to 38.3 µM. In outline:
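After 4 h attachment on collagen I, HepG2 cells were dosed with compound alongside LipidTOX Red, kept 24 h at 37 C, fixed, and imaged for lamellar phospholipid pits.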

Several values for one entry are separate records, joined by “and”; a condition that tells them apart may be missing. Equal entries are not always repeated. Results filed as inconclusive are left out. Activity calls are given as the source filed them. Unless noted, calls follow the shape of the dose curve; as a rule, active = well fitted curve in the direction sought with a large enough effect in the repeat runs; inconclusive = weak or mixed curves; inactive = no such curve, though single readings can be large; an effect the other way counts as inactive or inconclusive.

Estrogen receptor (Homo sapiens), sequence (P03372 whole entry, looked up): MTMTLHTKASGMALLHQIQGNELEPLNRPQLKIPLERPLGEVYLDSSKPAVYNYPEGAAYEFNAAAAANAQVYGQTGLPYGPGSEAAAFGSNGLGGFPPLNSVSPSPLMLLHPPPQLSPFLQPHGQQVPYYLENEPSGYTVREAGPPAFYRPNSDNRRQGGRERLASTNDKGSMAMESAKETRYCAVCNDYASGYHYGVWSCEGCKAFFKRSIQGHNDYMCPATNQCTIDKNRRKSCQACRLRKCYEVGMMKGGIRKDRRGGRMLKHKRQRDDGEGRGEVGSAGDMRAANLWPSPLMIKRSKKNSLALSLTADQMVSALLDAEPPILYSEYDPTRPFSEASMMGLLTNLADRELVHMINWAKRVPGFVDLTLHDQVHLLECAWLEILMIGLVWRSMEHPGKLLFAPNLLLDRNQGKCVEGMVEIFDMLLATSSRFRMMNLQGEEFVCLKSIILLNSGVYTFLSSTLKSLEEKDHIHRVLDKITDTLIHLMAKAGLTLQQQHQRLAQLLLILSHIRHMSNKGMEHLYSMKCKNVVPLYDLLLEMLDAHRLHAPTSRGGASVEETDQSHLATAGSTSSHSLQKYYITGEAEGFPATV
Androgen receptor (Homo sapiens), sequence (P10275 whole entry, looked up): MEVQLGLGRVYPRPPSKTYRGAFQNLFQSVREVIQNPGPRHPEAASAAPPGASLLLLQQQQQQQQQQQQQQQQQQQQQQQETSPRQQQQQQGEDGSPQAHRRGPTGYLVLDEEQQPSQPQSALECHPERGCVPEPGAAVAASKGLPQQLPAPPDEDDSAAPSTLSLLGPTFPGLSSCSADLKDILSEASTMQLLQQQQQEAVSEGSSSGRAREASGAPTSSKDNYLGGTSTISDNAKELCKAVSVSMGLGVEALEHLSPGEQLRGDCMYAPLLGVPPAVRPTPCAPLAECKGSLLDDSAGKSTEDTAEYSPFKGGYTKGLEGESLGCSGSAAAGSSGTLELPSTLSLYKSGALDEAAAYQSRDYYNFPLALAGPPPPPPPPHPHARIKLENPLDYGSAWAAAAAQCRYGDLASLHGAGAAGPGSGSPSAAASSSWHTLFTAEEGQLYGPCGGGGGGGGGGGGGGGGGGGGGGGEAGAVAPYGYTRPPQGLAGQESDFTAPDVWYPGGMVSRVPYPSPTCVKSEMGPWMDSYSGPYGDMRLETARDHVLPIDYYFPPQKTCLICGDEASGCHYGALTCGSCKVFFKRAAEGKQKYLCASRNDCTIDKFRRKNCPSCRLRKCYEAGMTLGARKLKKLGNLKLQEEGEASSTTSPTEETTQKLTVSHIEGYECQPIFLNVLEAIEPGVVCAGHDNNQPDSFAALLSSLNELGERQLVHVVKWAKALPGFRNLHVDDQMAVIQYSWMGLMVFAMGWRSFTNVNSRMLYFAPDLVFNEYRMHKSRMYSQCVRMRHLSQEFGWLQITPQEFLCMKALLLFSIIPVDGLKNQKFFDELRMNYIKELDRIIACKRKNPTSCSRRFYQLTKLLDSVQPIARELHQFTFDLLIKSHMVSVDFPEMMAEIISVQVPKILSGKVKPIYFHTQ

Turning to `CCN(CC)c1ccc(C(=C2C=CC(=[N+](CC)CC)C=C2)c2cc(S(=O)(=O)O)ccc2S(=O)(=O)[O-])cc1`, the Potency in experiment [1] was 7.5 µM (active); in experiment [2], 9.44 µM (active); in experiment [3] it was 11.9 µM (active). Also, the result in experiment [4] was inactive.

For the molecule `O=C(O)c1nc(Cl)c(Cl)c(Cl)c1Cl`, the Potency entry in experiment [5], in experiment [2], in experiment [3], in experiment [6] and in experiment [7] was “inactive” each time. Also, the molecule was classed as inactive in [4].

Consider `CNCCCN1c2ccccc2CCc2ccccc21`, for which the Potency result in experiment [5], in experiment [8], in [2] and in experiment [3] was “inactive” each time. In addition, the result in experiment [4] was inactive.

As for `CCCCCCc1ccc(-c2ccc(C#N)cc2)cc1`, the Potency entry in experiment [5], in [2], in experiment [3] and in [7] was “inactive” throughout. In experiment [4], the molecule was classed as inactive.

`O=C(O)c1ccccc1Cl`: the Potency entry in experiment [5], in experiment [2], in experiment [3], in experiment [6] and in experiment [7] was “inactive” each time. In addition, the result in [4] was inactive.

In the case of `Cc1oc(-c2ccccc2)nc1CCOc1cccc2c1ccn2CCC(=O)O`, the Potency result in experiment [9], in experiment [8], in experiment [2] and in experiment [3] was “inactive” throughout. For the same molecule, the results for the Potency in experiment [6] and in experiment [7] were 21.7 µM (active) and 6.86 µM (active), respectively. Besides, the call in experiment [4] was inactive.

With `CCCCC1=NC2(CCCC2)C(=O)N1Cc1ccc(-c2ccccc2-c2nn[nH]n2)cc1`, the Potency entry in [8], in experiment [10], in experiment [2] and in [3] was “inactive” in each case. The Potency was 4.22 µM (active) in [6] and 6.68 µM (active) in [7]. For the same molecule, the outcome in experiment [4] was inactive.

With `C=CC(=O)OCCOCCOCCOCCOC(=O)C=C`, the Potency in experiment [8] is 54.8 µM (active); in experiment [6], 27.4 µM (active) and 21.5 µM (active); in experiment [7] it was 19.4 µM (active) and 27.1 µM (active). For the same molecule, the Potency entry in [2] and in experiment [3] was “inactive” throughout. Moreover, the result in [4] was inactive.

With `COc1ccc(S(=O)(=O)N2C(=O)[C@@](c3ccccc3OC)(N3C[C@H](O)C[C@H]3C(=O)N(C)C)c3cc(Cl)ccc32)c(OC)c1`, the values for the Potency in experiment [1], in experiment [6] and in experiment [7] were 54.5 µM (active), 8.63 µM (active) and 9.69 µM (active), respectively. Besides, the Potency entry in experiment [2] and in experiment [3] was “inactive” in each case. In addition, in [4], the call was inactive.

With `O=S(=O)(Oc1ccc(Cl)cc1)c1ccccc1`, the Potency entry in experiment [5], in experiment [8], in [3], in [6] and in experiment [7] was “inactive” in each case. Moreover, the call in experiment [4] was inactive.

Turning to `CC(C)(CO)[N+](=O)[O-]`, the Potency result in experiment [5], in experiment [2], in [3], in experiment [6] and in [7] was “inactive” in each case. Further, in experiment [4], the result was inactive.

Regarding `Cc1cccc(C)c1OCC(=O)N[C@@H](Cc1ccccc1)[C@@H](O)C[C@H](Cc1ccccc1)NC(=O)[C@H](C(C)C)N1CCCNC1=O`, the Potency entry in experiment [9], in experiment [10], in [2] and in [3] was “inactive” throughout. In addition, the values for the Potency in [1], in [6] and in experiment [7] were 23.7 µM (active), 15 µM (active) and 23.7 µM (active), respectively. Also, the call in [4] was inactive.

For the molecule `CCOc1ccc(N)c([N+](=O)[O-])c1`, the Potency result in experiment [5], in [8], in [2], in experiment [3] and in experiment [7] was “inactive” each time. In addition, in experiment [4], the result was inactive.

`C=CC1CC2C=CC1C2` (centres undefined): the Potency result in experiment [5], in [8], in experiment [2], in experiment [3] and in [7] was “inactive” each time. Moreover, the molecule was classed as inactive in [4].

`O=C1[C@H]2CCCC[C@H]2C(=O)N1CCCCN1CCN(c2nsc3ccccc23)CC1`: the Potency result in experiment [8], in [2] and in experiment [3] was “inactive” each time. Besides, the Potency in experiment [10] is 14.1 µM (active); in experiment [6], 15 µM (active). The call in [4] was inactive.

With `Cc1ccc(C(C)OC(=O)C2(C)CCC(C(=O)O)C2(C)C)cc1` (centres undefined), the Potency entry in experiment [5], in experiment [2], in experiment [3], in experiment [6] and in experiment [7] was “inactive” in each case. Besides, the outcome in experiment [4] was inactive.

With `O=C(O)C(S)C(S)C(=O)O` (centres undefined), the Potency result in [5], in experiment [10], in experiment [2], in experiment [3], in experiment [6] and in [7] was “inactive” throughout. Besides, in [4], the result was inactive.

For the molecule `COC(C)OC`, the Potency result in experiment [5], in [8], in experiment [2], in experiment [3], in experiment [6] and in experiment [7] was “inactive” throughout. Moreover, in [4], the molecule was called inactive.

Take `CCCCCCOC(=O)NC(=N)c1ccc(NCc2nc3cc(C(=O)N(CCC(=O)OCC)c4ccccn4)ccc3n2C)cc1`: the Potency is 26.6 µM (active) in experiment [9] and 23.7 µM (active) in [8]. Moreover, the Potency entry in experiment [3] is “inactive”. For the same molecule, the molecule was called inactive in [4].
